Data published in PubChem BioAssay (NCATS).
Results filed as inconclusive are left out. The source made the active and inactive calls. The call rests on the fitted dose curve; in most records, active means well fitted cell-killing curve with a large enough effect; inconclusive means small, poorly fitted or top-dose-only effect, or effect the other way; inactive means flat fitted curve, though single readings scatter.

What was measured:
Assay in all cases: Primary qHTS to identify gynecologic anti-cancer compounds using libraries of approved drugs and bioactive compounds (AID 1345084); further: nearly all actives have a fitted effect of over 55% in size
Details in all cases: Gynecologic cancer cell panel viability, ATPlite luminescence, 48 h; series mostly up to 57.5 µM
PA-1 = tested on: PA-1
In short: (§1)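 Luminescence from the ATPlite ATP-monitoring reagent indicates viable cell number; lower signal means cytotoxicity. Cells received compound 16 h after seeding and were exposed for 48 h across five concentrations.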

SKOV3 = tested on: SKOV3
In short: as §1

Tov-21-G = tested on: Tov-21-G
In short: as §1

Tov112D = tested on: Tov112D
In short: as §1
On the % scale 0 is the no-effect control and ±100 the full control effect.

CC1=C(C)C(=O)OC(C(C)C2CCC3C4C5OC5C5(O)CC(OC6OC(CO)C(OC7OC(C)C(O)C(O)C7O)C(O)C6O)CC(O)C5(C)C4CCC23C)C1 (stereo not given)
inactive: Potency (PA-1) | Potency (SKOV3) | Potency (Tov-21-G) | Potency (Tov112D)

OC[C@H]1O[C@@H](OCCc2ccc(O)cc2)[C@H](O[C@@H]2OC[C@](O)(CO)[C@H]2O)[C@@H](O)[C@@H]1O
inactive: Potency (PA-1) | Potency (SKOV3) | Potency (Tov-21-G) | Potency (Tov112D)

COC(=O)CCc1cc2ccoc2c(OC)c1O[C@@H]1O[C@H](CO)[C@@H](O)[C@H](O)[C@H]1O
inactive: Potency (PA-1) | Potency (SKOV3) | Potency (Tov-21-G) | Potency (Tov112D)

O=C1CSc2ccccc2N1Cc1cccc(C(F)(F)F)c1
inactive: Potency (PA-1) | Potency (SKOV3) | Potency (Tov-21-G) | Potency (Tov112D)

CC(C)c1ccc(CO)cc1O[C@@H]1O[C@H](CO)[C@@H](O)[C@H](O)[C@H]1O
inactive: Potency (PA-1) | Potency (SKOV3) | Potency (Tov-21-G) | Potency (Tov112D)

C[C@@H]([C@@H](O)c1ccc(O)cc1)N1CCC(O)(c2ccccc2)CC1
inactive: Potency (PA-1) | Potency (SKOV3) | Potency (Tov-21-G) | Potency (Tov112D)

C=C1C[C@]23C[C@H]1CC[C@H]2[C@@]12CC[C@H](O)[C@@](C)(C(=O)O1)[C@H]2[C@@H]3C(=O)O
inactive: Potency (PA-1) | Potency (SKOV3) | Potency (Tov-21-G) | Potency (Tov112D)

C=C1CCCC2(C)CC3(OC)OC(=O)C(C)=C3CC12 (stereo not given)
inactive: Potency (PA-1) | Potency (SKOV3) | Potency (Tov-21-G) | Potency (Tov112D)

Cc1cc(OCc2nc(-c3ccccc3Cl)cs2)ccc1OCC(=O)O
inactive: Potency (PA-1) | Potency (SKOV3) | Potency (Tov-21-G) | Potency (Tov112D)

C[C@@H]1O[C@@H](O[C@H]2[C@H](O[C@H]3[C@H](O)[C@@H](C(=O)O)O[C@@H](O[C@H]4CC[C@@]5(C)C(CC[C@]6(C)C5CC[C@]57OC[C@@]8(CCC(C)(C)CC85)[C@H](O)C[C@]76C)C4(C)C)[C@@H]3O[C@@H]3O[C@H](CO)[C@@H](O[C@@H]4OC[C@@H](O)[C@H](O)[C@H]4O)[C@H](O)[C@H]3O)O[C@H](CO)[C@H](O)[C@@H]2O)[C@H](O)[C@H](O)[C@H]1O (stereo not given in full)
inactive: activity change, negative = cytotoxicity (PA-1) 5.43% [at 6.55 µM] | activity change, negative = cytotoxicity (SKOV3) 0% [at 6.55 µM] | activity change, negative = cytotoxicity (Tov-21-G) -4.6% [at 6.55 µM] | activity change, negative = cytotoxicity (Tov112D) 10.2% [at 6.55 µM]
